Reference: PubChem BioAssay (NCI)
This is part of a sample that, as a whole, favours compounds with a hit. Of some 83,000 tested, about 20% had one in any assay.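 Method: cells in 96-well plates; compound added at one concentration; 48 h incubation; percent growth measured; values under 10 scored active.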 Activity calls are given as the source filed them.

These compounds were tested on IGROV1 ovarian (assay: NCI-60 one-dose screen, 48 h (100 = growth as untreated, 0 = no growth, -100 = all killed)). Conditions: 10 µM unless noted.
Procedure: Growth inhibition of the IGROV1 human tumor cell line is measured as a screen for anti-cancer activity. Cells are grown in 96 well plates and exposed to the test compound for 48 hours. Compounds are tested at a single concentration, which is 10^-5 M for most compounds. The reported endpoint is percent growth (GI% or GIPRCNT), where numbers from 0 - 100% represent growth inhibition, and numbers from -100% - 0 represent cell death. For example, a value of 40 represents 60% growth inhibition. A value of 0 means no net growth occurred over the course of the experiment. A value of -40 indicates 40% of cells at the beginning of the experiment died by the end of the experiment. A value of -100 means all cells are dead at the end of the experiment.
NCI-60 Human Tumor Cell Lines Screen was performed using the standard one-dose NCI protocol, which is described in more detail at https://dtp.cancer.gov/discovery_development/nci-60/default.htm.
Compounds with GIPRCNT values below 10 were considered active. Activity score was based on GIPRCNT using the following formula: […]
Score is 0 for GIPRCNT values of 100 or above, 50 for GIPRCNT values of 0, and 100 for GIPRCNT values of -100.

With `Cc1ccc(Sc2oc(-c3ccc(C)cc3)nc2[P+](c2ccccc2)(c2ccccc2)c2ccccc2)cc1` as the compound, how does the growth read?
Its growth is -74.4% (active).

`O=C(/C=C/c1cccs1)c1ccc(Cl)nc1` was tested. Which growth did it give?
The growth was 107% (inactive).

Which growth does the source give for `CCCCCCCCCCCCCCCCCCOc1ccccc1CC(=O)OCC[N+]1(C)CCCC1` here?
The growth was -58% (active).

For `O=C(CCCCCCN1CC(=O)N2[C@H](c3cc(Br)cs3)c3[nH]c4ccccc4c3C[C@H]2C1=O)NO`, which growth is on record?
The growth was 40.7% (inactive).

With `CN1CCN(c2ccc(NC(=O)c3nc4ccc5[nH]ncc5c4c4c3CCCC4)cc2C(F)(F)F)CC1` as the compound, how does the growth read?
The growth was 4.75% (active).

Which growth does the source give for `Cc1ccc(/C=N/Nc2nc(Nc3ccccc3)nc(-n3nc(C)cc3C)n2)cc1` here?
The growth was 5.33% (active).

`CCOC(=O)C1=NN(c2ccccc2)C(=O)/C1=C\N1C(=O)CC(=O)NC1=S` was tested. Which growth did it give?
Its growth is 106% (inactive).

`CCOC(=O)c1cc(-c2ccc([N+](=O)[O-])cc2)n(-c2ccc(C(=O)O)c(O)c2)c1C` was tested. Which growth did it give?
The growth was -11.3% (active).

For `CC(C)CCNC(=O)Cn1cccc(NC(=O)OCc2ccccc2)c1=O`, which growth is on record?
The growth was 112% (inactive).

How did the growth turn out when `O=C(CCCCC1CCSS1)Nc1ncnc2n[nH]c(-c3ccc(Oc4ccccc4)cc3)c12` (stereo not given) was run?
The growth was 93.5% (inactive).

How did the growth turn out when `O=C(Cn1c(=O)sc2ccccc21)NNS(=O)(=O)c1ccccc1[N+](=O)[O-]` was run?
Its growth is 102% (inactive).

Which growth does the source give for `CCOC(=O)C#Cc1c(C(=O)OCC)nnn1[C@@H]1O[C@H](CO)[C@H]2OC3(CCCCC3)O[C@H]21` here?
The growth was 96% (inactive).

With `CC1=C(C(=O)OC(C)C)C(c2ccc3c(c2)OCO3)NC(=S)N1` (stereo not given) as the compound, how does the growth read?
The growth was 99.9% (inactive).

How did the growth turn out when `Fc1ccc2[nH]cc(-c3nonc3-c3c[nH]c4ccc(Br)cc34)c2c1` was run?
The growth was 41.6% (inactive).

Which growth does the source give for `N#Cc1c(NC(=O)c2ccccc2)sc2c1CCC(=O)C2` here?
Its growth is 27.4% (inactive).

Which growth does the source give for `CCN1CCN(Cc2cn(CC(=O)Nc3ccc4c(ccn4Cc4ccccc4)c3)nn2)CC1` here?
Its growth is 105% (inactive).

How did the growth turn out when `C#CCOc1ccc2ncnc(Nc3ccc(NC(=O)CCl)cc3)c2c1` was run?
Its growth is -55.3% (active).

How did the growth turn out when `O=C(O)CCCN1C(=O)/C(=C/C(Cl)=C/c2ccccc2)SC1=S` was run?
The growth was 7.37% (active).

With `COc1ccc(C2=Nc3c/c(=C\c4c(O)[nH]c5ccc(Cl)cc45)ccc3=N2)cc1` as the compound, how does the growth read?
Its growth is 75.3% (inactive).

Which growth does the source give for `Cc1ccc(-c2cc(-c3ccc(Cl)cc3)nc(NC(=O)c3cccnc3)n2)cc1` here?
The growth was 102% (inactive).

`COc1ccc(N2CCC(=O)NC2=S)cc1` was tested. Which growth did it give?
The growth was 108% (inactive).

With `O=C1Nc2ccccc2[C@]12CC(c1ccccc1)=NN2` as the compound, how does the growth read?
The growth was 33.1% (inactive).

With `CCn1cc(C(=O)N/N=C/c2cccs2)c(=O)c2cc(F)c(N3CCNC(C)C3)c(F)c21` (stereo not given) as the compound, how does the growth read?
Its growth is 67% (inactive).

How did the growth turn out when `COc1ccc(-c2nn(-c3ccccc3)cc2/C=C2/SC(=S)N(C)C2=O)cc1` was run?
Its growth is 33.3% (inactive).

Which growth does the source give for `CN1C(=O)/C(=C/c2cn(-c3ccccc3)nc2-c2ccccc2)SC1=S` here?
Its growth is 107% (inactive).

For `O=C(Nc1cccnc1Nc1ccc(F)cc1)c1cn(Cc2cccc(Oc3ccccc3)c2)nn1`, which growth is on record?
Its growth is 91.2% (inactive).

How did the growth turn out when `Cc1cc2c(O)c(-c3cccc(Cl)c3)c3sc(=O)oc3c2cc1C` was run?
The growth was 41% (inactive).

For `COc1ccc2cc(-c3ccc(NC(C)=O)c(=O)o3)ccc2c1`, which growth is on record?
Its growth is 108% (inactive).

For `N#Cc1c(-c2ccc(Cl)cc2)nc(NN=Cc2cccc(O)c2)nc1N1CCOCC1`, which growth is on record?
The growth was 64.9% (inactive).

How did the growth turn out when `CN1CCN(c2ccc(NC(=O)c3cncnc3Nc3ccc(OCc4ccccn4)c(Cl)c3)cc2)CC1` was run?
Its growth is 79.4% (inactive).

With `c1ccc(C2=NN[C@H](c3cn(-c4ccccc4)nc3-c3ccccc3)C2)cc1` as the compound, how does the growth read?
Its growth is 62.1% (inactive).

For `O=C1/C(=C/c2ccc(Cl)cc2)COc2ccc(O)c(O)c21`, which growth is on record?
Its growth is -38% (active).

How did the growth turn out when `Fc1ccc(-c2nn(-c3ccccc3)cc2-c2nc3ccccc3o2)cc1` was run?
The growth was 82.1% (inactive).

With `CC(=O)N(N=Nc1ccccc1)c1cccc2ccccc12` as the compound, how does the growth read?
Its growth is 62.9% (inactive).

With `CCCCCCCCCCCCCCCC(N)c1ccccc1` (stereo not given) as the compound, how does the growth read?
The growth was -46.6% (active).

With `O=C1/C(=C/c2ccc(Cl)cc2)COc2ccc(O)cc21` as the compound, how does the growth read?
The growth was 78.6% (inactive).

With `CC(=O)OC[C@]12CCC(C)(C)C[C@H]1[C@@]1(O)[C@H](O)C[C@@H]3[C@@]4(C)CCCNC(C)(C)[C@@H]4CC[C@@]3(C)[C@]1(C)CC2` as the compound, how does the growth read?
Its growth is 107% (inactive).

Which growth does the source give for `O=C1Nc2ccccc2/C1=C\c1nc(-c2ccccc2)n2ccccc12` here?
Its growth is 67% (inactive).

`CNC(=O)c1c(NC(=O)c2ccc(C(F)(F)F)cc2)sc2c1CCC(=O)C2` was tested. Which growth did it give?
The growth was -4.58% (active).

How did the growth turn out when `CCOC(=O)CSc1ncnc2c1c(-c1ccccc1)c(-c1ccccc1)n2-c1ccc(C)cc1` was run?
Its growth is 79.9% (inactive).
